# Screening data from PubChem BioAssay.
# MITF inh: MITF inhibition | inhibition, % (concentration not given with the values) | TRPM1 promoter luciferase, luminescence, 24 h | 0.28% of 37,000 active | AID 2240; in the data active = inhibition above about 85%; inconclusive = no clear call, values can overlap the other calls; inactive = below about 68%;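 note: human melanocyte line stably carrying TRPM1 promoter luciferase reporter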
# Shh pathway inh: Sonic Hedgehog pathway inhibition; Shh-LIGHT2 Gli-luciferase reporter, 30 h; inhibition, % (concentration not given with the values); 2.1% of 22,000 active;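 active = mean inhibition across valid replicates above about 65%, limit read from the data; inconclusive = mean under the limit, yet half or more replicates past it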;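 note: pathway switched on by Shh-conditioned medium diluted 1 in 25 in low serum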
# NOMO-1 viab: STK33 inhibitor candidate reducing NOMO-1 cell viability | NOMO-1 AML viability, CellTiter-Glo luminescence, 72 h | inhibition, % (no concentration beside the values) | 7.5% of 37,000 active; in the data active = inhibition above about 80%; inconclusive = no clear call, values can overlap the other calls
# Numbers without * were called inactive; u = inconclusive; x = no result given. Sampled rows, rich in hits. Any-hit rate of the full collection: about 7.9%.
SMILES,MITF inh,Shh pathway inh,NOMO-1 viab
C[C@@H]1O[C@@H](O[C@@H]2[C@@H](O)[C@H](OC(=O)[C@]34CCC(C)(C)CC3C3=CCC5[C@@]6(C)CC[C@H](OC7OC(CO)C(OC8OCC(O)C(O)C8O)C(O)C7O)C(C)(C)C6CC[C@@]5(C)[C@]3(C)CC4O)O[C@H]2CO)[C@H](O)[C@H](O)[C@H]1O[C@H]1OC[C@](O)(CO)[C@H]1O (stereo not given in full),14,u,95*
CCN(CC)C(=S)NC(=S)c1ccc(C)cc1,-4,-6,122*
Cc1cc(C)c(NC(=O)CN(c2ccc(Cl)cc2C)S(C)(=O)=O)c(C)c1,7,x,9
CCOc1ccc(NC(=O)CSc2nc(N)c3c4c(sc3n2)COC(C)(C)C4)cc1,-17,x,-2
C[C@H]1CN([C@@H](C)CO)C(=O)c2cc(NC(=O)Nc3ccc(C(F)(F)F)cc3)ccc2O[C@H]1CN(C)Cc1ccccc1,30,x,103*
N#CC1=C(N)C(C#N)(C#N)C2(C(=O)N(Cc3ccccc3)c3ccccc32)C2CCCC=C12 (stereo not given),37,x,22
CS(=O)(=O)N(CC(=O)Nc1ccc(Cl)c(C(F)(F)F)c1)c1cccc(C(F)(F)F)c1,27,x,u
C[C@@H]1CN([C@H](C)CO)C(=O)c2cccc(NC(=O)Nc3ccccc3)c2O[C@H]1CN(C)Cc1ccc(Cl)c(Cl)c1,17,16,106*
CC1(C)C(=O)[C@@H]2C[C@@]3(O)C4=CC(=O)O[C@@H](c5ccoc5)[C@]4(C)CCC3[C@@](C)(C2=O)[C@H]1CC(=O)O (stereo not given in full),17,-18,2
C[C@H](CO)N1C[C@H](C)[C@H](CN(C)CC2CC2)Oc2c(cccc2N(C)C)C1=O,2,-7,14
CSc1ccccc1NC(=O)CN(C)S(=O)(=O)c1c(C)cc(C)cc1C,-4,x,3
C[C@@H]1CCCCO[C@H](CN(C)Cc2ccc(C(F)(F)F)cc2)[C@@H](C)CN([C@H](C)CO)C(=O)c2cc(NC(=O)CCCCCC(=O)Nc3ccccc3N)ccc2O1,46,x,131*
C[C@H](CO)N1C[C@H](C)[C@H](CN(C)Cc2ccc(C(=O)Nc3ccccc3N)cc2)Oc2ccc(NS(=O)(=O)c3ccc(Cl)cc3)cc2C1=O,7,x,96*
Cc1ccc(S(=O)(=O)Nc2cccc3c2O[C@H](CN(C)Cc2ccc(C(=O)Nc4ccccc4N)cc2)[C@@H](C)CN([C@@H](C)CO)C3=O)cc1,33,x,121*
COC(=O)c1ccccc1NC(=O)CN(c1ccc(F)cc1)S(C)(=O)=O,-17,x,-5
Cc1ccc(S(=O)(=O)Nc2cccc3c2O[C@H](CN(C)Cc2ccc(Oc4ccccc4)cc2)[C@@H](C)CN([C@@H](C)CO)C3=O)cc1,-2,-2,12
CC(C)=CCCC1(C)C=Cc2c(c(C)cc3c2[nH]c2cc(O)ccc23)O1 (stereo not given),-13,26,108*
O=C(O)CSc1nc2cc(F)c(F)cc2[nH]1,1,x,-6
Cc1noc(C)c1S(=O)(=O)Nc1ccc2c(c1)CC(=O)N([C@@H](C)CO)C[C@H](C)[C@H](CN(C)Cc1ccc(Cl)c(Cl)c1)O2,-6,30,u
COc1ccc(S(=O)(=O)N(C)C[C@@H]2Oc3c(NC(=O)Nc4ccc(C(F)(F)F)cc4)cccc3C(=O)N([C@@H](C)CO)C[C@@H]2C)cc1,-17,-29,93*
CC(=O)N1CCN(c2ccc([N+](=O)[O-])c(NCc3cccnc3)c2)CC1,-16,x,30
Cc1cc(NC(=O)C(C)n2cc([N+](=O)[O-])cn2)ccc1Br (stereo not given),11,x,26
Cc1ccc(S(=O)(=O)Nc2ccc3c(c2)CC(=O)N([C@H](C)CO)C[C@H](C)[C@H](CN(C)Cc2ccc(C(=O)O)cc2)O3)cc1,4,16,16
CNC[C@@H]1Oc2c(NC(=O)Nc3ccc(C(F)(F)F)cc3)cccc2C(=O)N([C@H](C)CO)C[C@H]1C,0,-10,35
COc1ccc(CN(C)C[C@H]2Oc3ccc(NC(=O)Nc4ccc(OC)cc4)cc3C(=O)N([C@@H](C)CO)C[C@H]2C)cc1,-3,-7,29
SMILES,MITF inh,Shh pathway inh,NOMO-1 viab
O=C(COc1ccc([N+](=O)[O-])cc1)Nc1ccc2oc(-c3ccc(F)cc3Cl)nc2c1,-4,x,28
C[C@H](CO)N1C[C@H](C)[C@H](CN(C)Cc2ccc(C(=O)Nc3ccccc3N)cc2)Oc2ccc(NC(=O)Cc3ccccc3)cc2CC1=O,14,x,128*
C[C@@H]1CN([C@H](C)CO)C(=O)Cc2cc(NC(=O)Nc3cccc4ccccc34)ccc2O[C@@H]1CN(C)Cc1ccc(Cl)c(Cl)c1,5,-6,115*
Cc1ccc(S(=O)(=O)Nc2ccc3c(c2)CC(=O)N([C@H](C)CO)C[C@@H](C)[C@H](CN(C)CC2CC2)O3)cc1,-7,-31,12
FC(F)(F)C1(C(F)(F)F)N=C(c2ccccc2)OC(N2CCCCC2)=N1,2,1,51
CC(=O)Oc1ccc(-c2coc3cc(OC(C)=O)cc(OC(C)=O)c3c2=O)cc1,-28,-60,29
C[C@H]1CN([C@@H](C)CO)C(=O)c2cccc(NC(=O)Nc3ccc4c(c3)OCO4)c2O[C@@H]1CN(C)Cc1ccc(C(=O)O)cc1,2,-54,25
NC(=O)CN1C(=O)C(O)(CC(=O)c2ccncc2)c2ccccc21 (stereo not given),15,x,-4
